Results: PubChem BioAssay AID1159580 (chemical genetic matrix, 2015)
Out of some 5,500 compounds screened, about 2,000 (36%) were called active. Inconclusive results (about 18%) are left out. Rule as the data show it: active = normalized growth mostly below about 0.91 (no sharp cut-off); inconclusive = no clear call, values can overlap the other calls; inactive = mostly above about 0.92. This is one part of the list.

Assay: chemical genetic growth profiling, strain panel (AID 1159580);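 also: tested at 20 µM; growth read once vehicle control cultures reached saturation at 30 °C; 1 = growth at the plate median or of vehicle wells; lower values mean less growth of the strain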
Settings: growth OD
[1] = S. cerevisiae deletion strains, locus YAL013W, strain DEP1, stronger effect = lower value
[2] = S. cerevisiae deletion strains, locus YBR229C, strain ROT2, stronger effect = lower value
[3] = S. cerevisiae deletion strains, locus YDL101C, strain DUN1, stronger effect = lower value
[4] = S. cerevisiae deletion strains, locus YGR078C, strain PAC10, stronger effect = lower value
[5] = S. cerevisiae deletion strains, locus YJR043C, strain POL32, stronger effect = lower value
[6] = S. cerevisiae deletion strains, locus YKL190W, strain CNB1, stronger effect = lower value
[7] = S. cerevisiae deletion strains, locus YLR039C, strain RIC1, stronger effect = lower value
[8] = S. cerevisiae deletion strains, locus YLR262C, strain YPT6, stronger effect = lower value
[9] = S. cerevisiae deletion strains, locus YMR263W, strain SAP30, stronger effect = lower value
[10] = S. cerevisiae deletion strains, locus YMR307W, strain GAS1, stronger effect = lower value
[11] = S. cerevisiae deletion strains, locus YOL006C, strain TOP1, stronger effect = lower value
[12] = S. cerevisiae deletion strains, locus YPL055C, strain LGE1, stronger effect = lower value
[13] = S. cerevisiae deletion strains, locus YPL241C, strain CIN2, stronger effect = lower value
[14] = S. cerevisiae strains, strain wild type, stronger effect = lower value

Measured: normalized growth

COc1cc(/C=C2/N=C(c3ccccc3I)OC2=O)cc(OC)c1OC
inactive: [1] 1 | [2] 1.01 | S. cerevisiae deletion strains, locus YCL061C, strain MRC1, stronger effect = lower value 1.01 | [3] 1.03 | S. cerevisiae deletion strains, locus YDR150W, strain NUM1, stronger effect = lower value 0.888 | S. cerevisiae deletion strains, locus YEL061C, strain CIN8, stronger effect = lower value 0.984 | [4] 1 | S. cerevisiae deletion strains, locus YGR229C, strain SMI1, stronger effect = lower value 0.981 | S. cerevisiae deletion strains, locus YHR030C, strain SLT2, stronger effect = lower value 0.956 | S. cerevisiae deletion strains, locus YHR087W, strain rtc3, stronger effect = lower value 1.01 | [5] 1 | S. cerevisiae deletion strains, locus YJR075W, strain HOC1, stronger effect = lower value 1.01 | [6] 0.995 | [7] 0.964 | S. cerevisiae deletion strains, locus YLR058C, strain SHM2 (second series), stronger effect = lower value 0.996 | S. cerevisiae deletion strains, locus YLR085C, strain ARP6, stronger effect = lower value 1.01 | [8] 0.947 | S. cerevisiae deletion strains, locus YML094W, strain GIM5, stronger effect = lower value 1.02 | S. cerevisiae deletion strains, locus YMR219W, strain ESC1, stronger effect = lower value 1 | [9] 1 | [10] 0.961 | S. cerevisiae deletion strains, locus YNL153C, strain GIM3, stronger effect = lower value 1.01 | S. cerevisiae deletion strains, locus YNL298W, strain CLA4 (second series), stronger effect = lower value 1.01 | S. cerevisiae deletion strains, locus YNL322C, strain KRE1, stronger effect = lower value 0.994 | S. cerevisiae deletion strains, locus YNR030W, strain Alg12, stronger effect = lower value 0.982 | [11] 0.998 | [12] 1.12 | [13] 0.967 | S. cerevisiae deletion strains, locus YPR135W, strain CTF4, stronger effect = lower value 0.903 | [14] 0.989

COc1cc(/C=C/C=O)cc(OC)c1OC
inactive: [1] 1.03 | S. cerevisiae deletion strains, locus YBR021W, strain FUR4, stronger effect = lower value 1.01 | [2] 1.01 | S. cerevisiae deletion strains, locus YCL029C, strain bik1, stronger effect = lower value 1.03 | S. cerevisiae deletion strains, locus YDL035C, strain GPR1, stronger effect = lower value 1.04 | S. cerevisiae deletion strains, locus YDL074C, strain BRE1, stronger effect = lower value 1.07 | [3] 1.02 | S. cerevisiae deletion strains, locus YDL185W, strain tfp1, stronger effect = lower value 1 | S. cerevisiae deletion strains, locus YDL192W, strain arf1, stronger effect = lower value 1.02 | S. cerevisiae deletion strains, locus YDR101C, strain arx1, stronger effect = lower value 1.02 | S. cerevisiae deletion strains, locus YDR162C, strain NBP2, stronger effect = lower value 1.07 | S. cerevisiae deletion strains, locus YDR318W, strain mcm21, stronger effect = lower value 1.03 | S. cerevisiae deletion strains, locus YDR388W, stronger effect = lower value 1.01 | S. cerevisiae deletion strains, locus YDR502C, strain sam2, stronger effect = lower value 1.02 | S. cerevisiae deletion strains, locus YER110C, stronger effect = lower value 1 | S. cerevisiae deletion strains, locus YER155C, strain BEM2, stronger effect = lower value 1.02 | S. cerevisiae deletion strains, locus YER167W, strain BCK2, stronger effect = lower value 1.02 | S. cerevisiae deletion strains, locus YGL078C, strain dbp3, stronger effect = lower value 1.01 | S. cerevisiae deletion strains, locus YGL086W, strain mad1, stronger effect = lower value 1.02 | S. cerevisiae deletion strains, locus YGL248W, strain PDE1, stronger effect = lower value 1.04 | [4] 1.04 | S. cerevisiae deletion strains, locus YGR135W, strain pre9, stronger effect = lower value 0.998 | S. cerevisiae deletion strains, locus YGR252W, strain gcn5, stronger effect = lower value 1.03 | S. cerevisiae deletion strains, locus YHR079C, strain IRE1 (second series), stronger effect = lower value 1 | S. cerevisiae deletion strains, locus YHR094C, strain hxt1, stronger effect = lower value 0.995 | S. cerevisiae deletion strains, locus YHR129C, strain ARP1, stronger effect = lower value 1.02 | S. cerevisiae deletion strains, locus YHR200W, strain rpn10, stronger effect = lower value 1.01 | S. cerevisiae deletion strains, locus YIL066C, strain RNR3, stronger effect = lower value 1.02 | S. cerevisiae deletion strains, locus YIL073C, strain SPO22, stronger effect = lower value 1.06 | S. cerevisiae deletion strains, locus YIL125W, strain kgd1, stronger effect = lower value 1 | S. cerevisiae deletion strains, locus YIR030C, strain dcg1, stronger effect = lower value 1.01 | S. cerevisiae deletion strains, locus YJL095W, strain BCK1, stronger effect = lower value 1.06 | S. cerevisiae deletion strains, locus YJL134W, strain LCB3, stronger effect = lower value 1.01 | S. cerevisiae deletion strains, locus YJL168C, strain set2, stronger effect = lower value 0.997 | S. cerevisiae deletion strains, locus YJL187C, strain SWE1 (second series), stronger effect = lower value 1.04 | [5] 1.06 | S. cerevisiae deletion strains, locus YKL009W, strain mrt4, stronger effect = lower value 1.01 | S. cerevisiae deletion strains, locus YKL068W, stronger effect = lower value 0.994 | S. cerevisiae deletion strains, locus YKL085W, strain MDH1 (second series), stronger effect = lower value 1.01 | S. cerevisiae deletion strains, locus YKL085W, strain MDH1, stronger effect = lower value 1.01 | [6] 1.01 | S. cerevisiae deletion strains, locus YKR001C, strain vps1, stronger effect = lower value 1.07 | [7] 1.14 | S. cerevisiae deletion strains, locus YLR058C, strain SHM2, stronger effect = lower value 1.03 | S. cerevisiae deletion strains, locus YLR102C, strain apc9, stronger effect = lower value 0.999 | [8] 1.13 | S. cerevisiae deletion strains, locus YLR268W, strain sec22, stronger effect = lower value 1.03 | S. cerevisiae deletion strains, locus YLR342W, strain FKS1 (second series), stronger effect = lower value 1.09 | S. cerevisiae deletion strains, locus YLR371W, strain rom2, stronger effect = lower value 0.991 | S. cerevisiae deletion strains, locus YLR418C, strain cdc73, stronger effect = lower value 1.02 | S. cerevisiae deletion strains, locus YML016C, strain PPZ1, stronger effect = lower value 1.02 | S. cerevisiae deletion strains, locus YML032C, strain rad52, stronger effect = lower value 1.03 | S. cerevisiae deletion strains, locus YML124C, strain tub3, stronger effect = lower value 0.996 | S. cerevisiae deletion strains, locus YMR078C, strain ctf18, stronger effect = lower value 0.994 | S. cerevisiae deletion strains, locus YMR223W, strain ubp8, stronger effect = lower value 1.01 | [9] 1.03 | [10] 1.06 | S. cerevisiae deletion strains, locus YNL067W, strain RPL9B, stronger effect = lower value 1.03 | S. cerevisiae deletion strains, locus YNL128W, strain TEP1, stronger effect = lower value 1.03 | S. cerevisiae deletion strains, locus YNL233W, strain BNI4, stronger effect = lower value 1.04 | S. cerevisiae deletion strains, locus YNL250W, strain rad50, stronger effect = lower value 1 | S. cerevisiae deletion strains, locus YNL271C, strain bni1, stronger effect = lower value 1 | S. cerevisiae deletion strains, locus YNL298W, strain CLA4, stronger effect = lower value 0.995 | S. cerevisiae deletion strains, locus YNL307C, strain MCK1, stronger effect = lower value 1 | S. cerevisiae deletion strains, locus YNR052C, strain pop2, stronger effect = lower value 1 | [11] 1.22 | S. cerevisiae deletion strains, locus YOL012C, strain htz1 0.967 | S. cerevisiae deletion strains, locus YOL147C, strain pex11, stronger effect = lower value 1.01 | S. cerevisiae deletion strains, locus YOR061W, strain CKA2, stronger effect = lower value 1.04 | S. cerevisiae deletion strains, locus YOR069W, strain VPS5, stronger effect = lower value 1.01 | S. cerevisiae deletion strains, locus YOR136W, strain idh2, stronger effect = lower value 1.01 | S. cerevisiae deletion strains, locus YOR144C, strain elg1, stronger effect = lower value 0.998 | S. cerevisiae deletion strains, locus YOR184W, strain ser1, stronger effect = lower value 1.07 | S. cerevisiae deletion strains, locus YOR316C, strain cot1, stronger effect = lower value 0.988 | [12] 1.08 | [13] 1.01 | S. cerevisiae deletion strains, locus YPR119W, strain clb2, stronger effect = lower value 0.995 | S. cerevisiae deletion strains, locus YPR141C, strain kar3, stronger effect = lower value 1 | S. cerevisiae deletion strains, locus YPR163C, strain tif3, stronger effect = lower value 1.02 | S. cerevisiae deletion strains, locus YPR167C, strain met16, stronger effect = lower value 1.01 | S. cerevisiae deletion strains, strain wtn01, stronger effect = lower value 1.03 | [14] 1.05
